Source: PubChem (National Center for Advancing Translational Sciences (NCATS))
Vaccinia mCherry – qHTS for Stage-Specific Inhibitors of Vaccinia Orthopoxvirus: mCherry Reporter Primary qHTS; Vaccinia virus mCherry reporter infection, fluorescence; 0.63% of 310,000 active; Potency, µM (series often up to 36.5 µM), most hits filed as inhibitors; calls by dose curve; tested in A549 cells; further: nearly all actives have a fitted effect of over 35% in size
FMDV inh – High Throughput Screening for Foot and Mouth Disease Virus Antivirals. 1.2% of 410,000 active. Potency, µM (doses to about 57.9 µM), usual class: inhibitors. FMDV antiviral cell-based qHTS; calls by dose curve; tested in HEK293T cells; further: read-out not given here; nearly all actives have a fitted effect of over 45% in size
Vaccinia Venus – qHTS for Stage-Specific Inhibitors of Vaccinia Orthopoxvirus: Venus Reporter Primary qHTS. AID 720580, 2013. 0.46% of 330,000 active. Potency, µM (titrated, usually from 36.5 µM), actives largely listed as inhibitors. Vaccinia virus Venus reporter expression, fluorescence; calls by dose curve; tested in A549 cells; further: nearly all actives have a fitted effect of over 30% in size
Marburg entry inh – qHTS for inhibitors of binding or entry into cells for Marburg Virus. Potency, µM (titrated, usually from 37.8 µM), usual class: inhibitors. 1.8% of 300,000 active. AID 540276, 2011. Marburg virus pseudotyped entry inhibition, cell reporter; calls by dose curve; tested in HEK293 cells
HCMV antiviral – qHTS Assay for inhibitors of the human cytomegalovirus (HCMV). AID 1259415, 2018. HFF cells, HCMV-luciferase reporter, 72 h; stronger effect = lower value. 4.5% of 410,000 active. activity change, negative = inhibition, % at 57.5 µM; in the data active means activity change below about -60%; inconclusive means no clear call, values can overlap the other calls; inactive means above about -39%
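Cell-based, HFFs, 1000 cells/well, 16 h 37C; cpds in DMSO + HCMV-luc, MOI 1 PFU/cell; 72 h 37C; OneGlo luminescence after 5 min RT; norm. to buffer vs Salinomycin 10uM.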
Lassa entry inh – qHTS for Inhibitors of binding or entry into cells for Lassa Virus; Lassa virus pseudotype entry inhibition, cell reporter; Potency, µM (doses to about 37.9 µM), actives largely listed as inhibitors; 1.2% of 300,000 active; calls by dose curve; tested in HEK293 cells; further: nearly all actives have a fitted effect of over 50% in size
Hits are given with their value; . = inactive; ? = inconclusive; / = not tested or not shown; [ ] = dose if it differs, or a comment. An excerpt weighted towards active compounds, which were near 6.5% of everything screened.

SMILES	Vaccinia mCherry	FMDV inh	Vaccinia Venus	Marburg entry inh	HCMV antiviral	Lassa entry inh
O=C(c1cc2nc(-c3ccccc3)cc(C(F)(F)F)n2n1)N1CCN2CCCC2C1 (centres undefined)	.	.	.	.	.	?
CCC1CCCCN1CCCNC(=O)CCNC(=O)Cn1cnc2ccccc2c1=O (centres undefined)	.	.	.	.	.	.
Cc1ccc(NCc2cccnc2)cc1	/	.	.	.	.	.
COc1ccc(OC)c(/C=N/NC(=O)c2cc3c(OC)cccc3[nH]2)c1	.[7.34 µM]	.	.[7.34 µM]	10µM	.	.
CCC(OC(=O)CN1C(=O)C(=O)c2ccccc21)C(=O)Nc1ccccc1OC (centres undefined)	.	.	.	.	-62.6	.
O=C(Nc1ccc2c(c1)OCCO2)c1[nH]c(C(F)(F)F)nc1-c1ccccc1	.	.	.	/	-74	/
CCCCN(CCCC)S(=O)(=O)c1ccc(NC(=O)Cc2cccs2)cc1	/	.	/	?	.	9.2µM
O=[N+]([O-])c1ccc(N2CCN(Cc3ccncc3)CC2)cc1	/	.	/	/	-90	/
Oc1ccc(Cc2ccccc2)c2cccnc12	?	.	?	?	-100	.
COc1ccc(O)c(C(=O)CC(=O)c2ccc(F)cc2)c1	.	.	.	12.6µM	.	10µM
COCc1[nH]nc2c1[C@@H](c1sccc1C)C(C#N)=C(N)O2	/	/	/	.	/	/
CN(C)CCNc1cc(-c2ccncc2)nc2ccccc12	.	.	.	6.3µM	.	.
COC(=O)c1cc(CNC(=O)c2ccc3ccccc3n2)cc(NC(=O)c2cccc(OC)c2)c1	.	.	.	/	/	/
CC12C=C(C=Cc3ccc(Br)cc3)C(C)(C1)[C@H](c1ccc(Br)cc1)CC2=O (some centres undefined)	/	/	/	.	/	?
Cc1cc(C)cc(NS(=O)(=O)c2ccc(NC(=S)NC(=O)c3ccc(Br)o3)cc2)c1	/	.	?	15.8µM	-76.0	.
C#CCOCCOCCOCCNc1nc(N2CCN(C(=O)CCCCCCCCCCNC(=O)Cn3cc(CCCCCN)nn3)CC2)nc(N2CCN(C(=O)CCCCCCCCCCNC(=O)[C@H]([C@@H](C)CC)n3cc(CCCCCN)nn3)CC2)n1	?	?	10µM	/	/	/
CC(=O)c1ccc(N2CCN(C(=O)c3ccc(-c4ccccc4)cc3)CC2)cc1	.	.	.	.	-66	?
NC(c1csc(Nc2ccc(C(F)(F)F)cn2)n1)C1CCCCC1 (centres undefined)	?	.	?	/	-102.0	/
CCN(C(=O)c1cc2c(=O)[nH]c3ccc(C)cc3c2s1)c1ccc(F)cc1	/	.	/	/	?	/
COc1cc(CCC(=O)Nc2cccc(C(F)(F)F)c2)cc(OC)c1OC	.	.	.	?	.	.
O=C(Cc1ccc([N+](=O)[O-])cc1)N1CCN(c2ccc([N+](=O)[O-])cc2)CC1	/	?	/	/	.	/
CC(=NNc1ccc([N+](=O)[O-])cn1)c1ccc(N)cc1	.	.	.	.	.	.
CCOC(=O)C1CCCN(C(=O)c2ccc3c(c2)sc2nc(-c4cccc(OC)c4)cn23)C1 (centres undefined)	.	31.6µM	.	/	/	.
O=C(Nc1ccc2c(c1)CCCN2C(=O)c1cccs1)c1ccccc1	.	.	.	?	.	?
O=C(CCl)NCCN1C(=O)S/C(=C\c2cccnc2)C1=O	?	.	?	?	-77	?
SMILES	Vaccinia mCherry	FMDV inh	Vaccinia Venus	Marburg entry inh	HCMV antiviral	Lassa entry inh
O=C(COC(=O)CN1C(=O)C2CC=CCC2C1=O)Nc1cccc([N+](=O)[O-])c1 (centres undefined)	.	.	.	/	.	/
COc1ccc(N2CCc3c(C)nc4c(OC)cccc4c32)cc1	.	.	.	?	-66.0	?
O=C(N/N=C1\C[C@@H](O)[C@@H](O)[C@@H]2[C@@H]3C(=O)N(c4cccc(Oc5ccccc5)c4)C(=O)[C@@H]3CC[C@H]12)OCc1ccccc1	/	/	/	.	/	/
COc1ccc2nc(NC(=O)c3nc(SCc4cccc(C)c4)ncc3Cl)sc2c1	?	.	?	.	.	.
CCC(C)(C)C(=O)O[C@@H]1C[C@@H](C)C=C2C=C[C@H](C)[C@H](CC[C@@H]3C[C@@H](O)CC(=O)O3)[C@H]21	/	.	/	/	/	/
CC(=O)C(C(=O)Nc1c(C)cccc1C)N(C(=O)Cc1ccc([N+](=O)[O-])cc1)c1ccccc1 (centres undefined)	/	/	/	/	.	/
C[C@H]1[C@@H](NS(=O)(=O)c2ccc(Cl)cc2)CC[C@@]23CCCN2C(=O)CCC[C@@H]13	/	/	/	/	.	/
O=C(CSc1nc2ccccc2c(=O)n1Cc1ccco1)c1ccccc1	.	.	.	.	-69	?
Nc1nc(N)c(-c2cccc(C(F)(F)F)c2)c(Cc2cccc(C(F)(F)F)c2)n1	4.5µM	.	4µM	?	-75	?
CC(C)(C)c1nc2scc(-c3ccc(Br)cc3)c2c(=O)o1	.	.	.	.	.	.
